Tests used:
[1] = target: T1, Aspartate--tRNA(Asp/Asn) ligase (Mycobacterium tuberculosis (strain ATCC 25618 / H37Rv)) (UniProt P9WFW3); test: Assay for Asp RNA synthetase-1 from Mycobacterium tuberculosis; assay type: functional; set-up: scale not given: direction of the effect not stated beside the values; conditions: 30 µM; also: in the data most compounds retested in dose-response had high values
T1 sequence (whole entry): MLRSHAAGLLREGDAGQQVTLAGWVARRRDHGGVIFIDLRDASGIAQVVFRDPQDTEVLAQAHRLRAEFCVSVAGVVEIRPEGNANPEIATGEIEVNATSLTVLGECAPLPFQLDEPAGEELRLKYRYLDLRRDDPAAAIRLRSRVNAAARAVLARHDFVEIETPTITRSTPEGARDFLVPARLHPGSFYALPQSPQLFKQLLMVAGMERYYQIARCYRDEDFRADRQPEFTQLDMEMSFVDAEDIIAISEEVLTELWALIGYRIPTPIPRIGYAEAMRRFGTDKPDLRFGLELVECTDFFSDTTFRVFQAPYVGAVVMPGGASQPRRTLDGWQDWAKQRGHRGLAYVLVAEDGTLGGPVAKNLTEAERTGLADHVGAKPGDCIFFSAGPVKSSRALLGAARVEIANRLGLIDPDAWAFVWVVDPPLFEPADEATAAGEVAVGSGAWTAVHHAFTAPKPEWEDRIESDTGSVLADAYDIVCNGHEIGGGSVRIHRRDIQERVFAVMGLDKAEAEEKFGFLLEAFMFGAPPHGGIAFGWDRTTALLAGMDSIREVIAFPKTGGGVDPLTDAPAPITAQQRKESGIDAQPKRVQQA

[2] = target: Shiga toxin 2 (Escherichia coli O157:H7) (UniProt P09385+P09386); test: E. coli 0.157:H7 Shiga Toxin SOP - stx2 screening assay; assay type: functional; set-up: scale not given: direction of the effect not stated beside the values; conditions: 30 µM

SMILES | Percent Effect [1] [%] | Percent Effect [2] [%]
CCCN1C(=O)CC(N2CCN(c3ccc(F)cc3)CC2)C1=O (stereo not drawn) | 5.99 | -15.7
COc1ccc(C2CCCN2C(=O)c2csc(NC(C)=O)n2)cc1 (stereo not drawn) | 0.516 | -30.4
CCc1nc(C2CCCN(C(=O)c3cnn(CC)c3)C2)no1 (stereo not drawn) | 2.22 | 3.55
CCCC(C)CN1CCC(n2cc(CCCO)nn2)CC1 (stereo not drawn) | 1.56 | -23.7
O=C(c1cnco1)N1CCCC(Cc2cccc3ncccc23)C1 (stereo not drawn) | 3.23 | -27.4
O=C(Nc1ccccn1)C1=NN(c2ccccc2)C(=O)CN1 | 0.657 | -27.9
Cc1cnn(CCNCc2ccc(C#N)cc2F)c1 | -3.18 | 6.24
O=C(c1ccno1)N1CC[C@@H]2O[C@@H](COCCN3CCCC3)CC[C@@H]21 | -0.779 | -4.5
CC(C)c1nc2n(n1)CC(NCc1ccncc1)CC2 (stereo not drawn) | -2.1 | -1.1
CN(Cc1ccccc1)CC(O)Cn1cnc2ccsc2c1=O (stereo not drawn) | -1.75 | -2.3
O=C(c1cccc(Cl)c1)N1CC[C@H]2[C@H]1CCN2CC1CCOCC1 | -4.93 | -25.2
CN(C)CCNC(=O)c1cnc2c(c1)nc(-c1ccccc1Cl)n2C | 3.74 | 5.62
CC(C)c1nn(C)c(Cl)c1CNCC(O)c1cccc(F)c1 (stereo not drawn) | -0.173 | 10.3
CN(C)C(=O)CC1CC2(CCNCC2)c2cc(F)ccc21 (stereo not drawn) | 2.15 | 1.21
CCOCCCNC(=O)c1nn(CC)cc1Cl | -5.87 | -47.7
O=C(O)c1cc2c(nc1O)CC(c1cccc(Cl)c1)CC2=O (stereo not drawn) | 0.494 | -22.1
NC(=O)C1CCN(Cn2nc(-c3ccc(F)cc3)oc2=O)CC1 | 4.96 | -69.6
Cc1ccc(C(=O)N2CCC3(CCC(=O)N(CC(N)=O)C3)CC2)c(O)c1 | -0.585 | -12.4
CCCc1noc(CCC(=O)NC(C)c2nnc3n2CCCCC3)n1 (stereo not drawn) | -4.13 | -15.1
Cn1cc(C(=O)Nc2ccc3c(c2)CN(C(=O)c2ccco2)CC3)nn1 | 5.79 | -88.9

SMILES | Percent Effect [1] [%] | Percent Effect [2] [%]
Cc1nonc1C(=O)N1CCCC(c2ncncc2-c2ccncc2)C1 (stereo not drawn) | 2.57 | 10.2
Cc1cc(NC(=O)NCc2cccnc2OC(C)C)n(C)n1 | 5.63 | -9.92
COc1cc(C(=O)N(Cc2ccc(F)cc2)C2CC2)cc2c1OCCO2 | 9.07 | -12.1
CCn1ccnc1CN1CCOC(CNc2cccnn2)C1 (stereo not drawn) | -0.152 | -18.9
Cc1nc(C2CCCN(C(=O)COCc3ccccc3Cl)C2)no1 (stereo not drawn) | 1.96 | 5.07
CCn1cc(CN2CCCN(C(=O)C3=NN(C)C(=O)CC3)CC2)cn1 | 0.98 | 10.4
Cc1cnn(CCC(=O)N2CCCC(c3nc(C)no3)C2)c1 (stereo not drawn) | 4.08 | 3.29
Cc1ccccc1C1CCCN1C(=O)CN1CC2(CCNCC2)OC1=O (stereo not drawn) | 3.25 | 2.84
CC(Cn1cccn1)NC(=O)N1CCN(Cc2cccnc2)CC1 (stereo not drawn) | 0.625 | -18.1
Cc1nn(CC(=O)N2CCC(Nc3cccnn3)CC2)c(C)c1Cl | -1.63 | -23.6
Cc1cc(C)n(CC2CN(CCOc3cccc(C#N)c3)CCO2)n1 (stereo not drawn) | 4.21 | 33
COc1cccc(S(=O)(=O)NC(=O)COC2CCCC2)c1 | 2.03 | -4.79
CN(Cc1ccsc1)C(=O)CS(=O)(=O)Cc1ccc(Cl)c(Cl)c1 | 3.95 | 41.2
Cc1nc(CN2CCc3ncnc(-c4ccc(F)cc4)c3CC2)cs1 | -0.199 | 5.58
CC(=O)N1CC(=O)N(c2cnn(C)c2)CC12CCN(Cc1ccsc1)C2 (stereo not drawn) | 4.83 | -25.5
CN1CCCn2c(nc(CNC(=O)c3ccsc3)cc2=O)C1 | 4.62 | -9.45
O=C(C1CCCCN1Cc1nc(-c2ccco2)no1)N1CCCC1 (stereo not drawn) | 3.38 | 27.5
CC(=O)N(Cc1noc(C)n1)C1CCN(CCOc2ccccc2)C1 (stereo not drawn) | 2.87 | -29.9
CNS(=O)(=O)c1ccc(C(=O)N2CCCC2c2ccccc2)o1 (stereo not drawn) | -0.871 | 34
